Screening data as filed in PubChem.
IDE act: activators of human insulin-degrading enzyme in cells | AID 493087 | activation, % at 5.96 µM | actives 0.073% (n = 340,000) | P14735 | HEK cells, FAbeta-B cleavage, fluorescence polarization; 0% vehicle, 100% cell-free pure enzyme wells;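 active = activation above the mean of all tested compounds plus 3 SD, set per screening campaign, cut at about 17% in these data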
TLR4 MyD88 comp: inhibitors of human TLR4-MyD88 binding | O00206+Q99836 | HeLa CL3-4 TLR4/MyD88 BLA complementation, FRET ratio | inhibition, % at 8.4 µM | actives 0.18% (n = 200,000) | AID 861; in the data active = inhibition above about 25%;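 note: 0% = vehicle and 100% = reference inhibitor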
NOD2-RIPK2 inh: blocks binding of human NOD2 to RIPK2. O43353. CHO BLA complementation NOD2-RIPK2, CCF4 ratio. inhibition, % at 4.98 µM. actives 0.38% (n = 360,000). AID 624267; in the data active = inhibition above about 21%;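 note: 0% = vehicle only and 100% = reference blocker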
IDE inh: inhibits human insulin-degrading enzyme in HEK cells. P14735. FAbetaB cleavage, fluorescence polarization. inhibition, % at 5.59 µM. actives 0.41% (n = 320,000). AID 434962;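 active = percent inhibition above the average of all tested compounds plus 3 SD, set per screening campaign, cut at about 16% in these data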;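 note: IDE supplied by intact live HEK cells; FP after avidin binding of uncleaved biotin substrate so inhibition keeps polarization high; 0% = DMSO wells and 100% = 60 µM reference IDE inhibitor Ii1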
TLR9-MyD88 block: blocks human TLR9 binding to MyD88. inhibition, % at 4.98 µM. CHO BLA complementation TLR9-MyD88, CCF4 FRET ratio. actives 0.21% (n = 340,000). AID 504734. Q9NR96+Q99836;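 active = inhibition above the mean over all tested compounds plus 3 SD, cut at about 21% in these data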;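 note: 0% = DMSO only wells and 100% = clavulanate BLA inhibitor control wells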
Target sequence (Q99836 whole entry, looked up): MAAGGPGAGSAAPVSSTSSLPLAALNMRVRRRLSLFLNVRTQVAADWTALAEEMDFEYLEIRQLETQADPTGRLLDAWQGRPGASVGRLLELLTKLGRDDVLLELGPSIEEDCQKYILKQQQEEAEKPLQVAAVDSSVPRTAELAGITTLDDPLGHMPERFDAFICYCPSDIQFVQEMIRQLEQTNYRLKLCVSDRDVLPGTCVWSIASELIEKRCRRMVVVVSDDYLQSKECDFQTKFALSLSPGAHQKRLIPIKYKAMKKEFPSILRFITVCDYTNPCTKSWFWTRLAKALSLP
Target sequence (Q9NR96 whole entry, looked up): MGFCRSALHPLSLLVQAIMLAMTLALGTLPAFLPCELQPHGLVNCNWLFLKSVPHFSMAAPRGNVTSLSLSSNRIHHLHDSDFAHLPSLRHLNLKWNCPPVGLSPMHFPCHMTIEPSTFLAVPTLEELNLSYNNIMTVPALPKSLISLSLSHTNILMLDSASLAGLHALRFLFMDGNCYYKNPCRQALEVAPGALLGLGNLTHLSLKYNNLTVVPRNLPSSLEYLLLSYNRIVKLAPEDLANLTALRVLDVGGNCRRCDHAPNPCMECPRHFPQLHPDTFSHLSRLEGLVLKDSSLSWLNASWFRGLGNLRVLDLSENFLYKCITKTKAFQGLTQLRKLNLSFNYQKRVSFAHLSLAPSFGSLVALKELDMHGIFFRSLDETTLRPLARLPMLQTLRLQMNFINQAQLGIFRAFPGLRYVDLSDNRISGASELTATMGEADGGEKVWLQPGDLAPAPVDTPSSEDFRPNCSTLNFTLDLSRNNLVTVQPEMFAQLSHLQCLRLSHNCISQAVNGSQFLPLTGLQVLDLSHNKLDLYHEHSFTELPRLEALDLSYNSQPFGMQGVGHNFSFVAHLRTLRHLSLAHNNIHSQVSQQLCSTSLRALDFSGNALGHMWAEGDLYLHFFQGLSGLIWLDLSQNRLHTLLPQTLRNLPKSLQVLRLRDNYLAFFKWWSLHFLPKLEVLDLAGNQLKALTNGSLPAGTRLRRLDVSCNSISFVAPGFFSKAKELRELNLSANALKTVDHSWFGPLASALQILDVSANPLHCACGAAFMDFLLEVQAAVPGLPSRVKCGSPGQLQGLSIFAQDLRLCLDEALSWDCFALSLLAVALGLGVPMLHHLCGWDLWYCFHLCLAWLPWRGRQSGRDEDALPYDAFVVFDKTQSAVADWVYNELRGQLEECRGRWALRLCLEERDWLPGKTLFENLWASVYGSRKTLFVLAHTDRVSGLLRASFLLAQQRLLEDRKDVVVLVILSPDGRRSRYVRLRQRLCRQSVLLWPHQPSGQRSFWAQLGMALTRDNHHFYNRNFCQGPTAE
TLR9-MyD88 cf: confirmation of human TLR9-MyD88 binding inhibitors; AID 540250; CHO TLR9/MyD88 BLA complementation, CCF4 FRET ratio; shares compounds with TLR9-MyD88 block; actives 51% (n = 680); inhibition, % at 4.98 µM;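 active = mean inhibition across three repeats above about 21% taken from the earlier screen, limit read from the data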;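 note: blue over green emission ratio reports constitutive TLR9 MyD88 association via BLA complementation; 0% = DMSO vehicle wells and 100% = clavulanate BLA inhibitor wells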
BLA nonselective: beta-lactamase reporter inhibition, counter-screen artifact; actives 7% (n = 680); AID 540251; shares compounds with TLR9-MyD88 block; inhibition, % at 4.98 µM; CHO-BLA cells, CCF4 FRET ratio, BLA reporter;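 active = mean inhibition above a 50% cutoff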;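 note: counterscreen of TLR9-MyD88 hits on CMV-driven BLA in CHO-K1 cells; 0% = DMSO alone and 100% = clavulanate blocking BLA; higher means less blue over green ratio so more BLA blockade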
TLR9 CHO tox: counter-screen for TLR9-MyD88 inhibitors: cytotoxicity in CHO cells; shares compounds with TLR9-MyD88 block; luminescence; inhibition, % at 4.98 µM; actives 39% (n = 680); in the data active = inhibition above about 11%
* hit, by the source's call. Shown are actives, neighbours in structure and some others; about 0.86% of the full set was active somewhere.

CC(=O)N(c1ccccc1C)C1CCCC1 was read as IDE act -2, TLR4 MyD88 comp 1, NOD2-RIPK2 inh -3, IDE inh -1 and TLR9-MyD88 block -11.
For O=C1c2ccccc2NC(c2ccc(-c3ccc(C(F)(F)F)cc3)o2)N1O (stereo not drawn) the results were IDE act 6, NOD2-RIPK2 inh 4, IDE inh 1, TLR9-MyD88 block 24*, TLR9-MyD88 cf 4, BLA nonselective 5 and TLR9 CHO tox 41*.
`CCN(CC)c1ccc2c(C)cc(=O)oc2c1` gave IDE act 7, NOD2-RIPK2 inh -8, IDE inh 4 and TLR9-MyD88 block -19.
`O=c1c2cc(C(F)(F)F)ccc2sn1-c1ccccc1` gave NOD2-RIPK2 inh -3, TLR9-MyD88 block 23*, TLR9-MyD88 cf 26*, BLA nonselective -5 and TLR9 CHO tox 58*.
For c1ccc(CN2CCOCCOCCOCCOCCOCCOCC2)cc1 the results were IDE act 0, TLR4 MyD88 comp 5, NOD2-RIPK2 inh -10, IDE inh 1 and TLR9-MyD88 block 10.
For Cn1ncc(Br)c1C(=O)N1CCN(C(=O)c2ccco2)CC1 the results were IDE act 3, TLR4 MyD88 comp -11, NOD2-RIPK2 inh -12, IDE inh 8 and TLR9-MyD88 block -2.
For COc1cc(/C=N/NC(=O)c2ccc([N+](=O)[O-])cc2Cl)cc(Br)c1O the results were IDE act 6, TLR4 MyD88 comp -4, NOD2-RIPK2 inh 3, IDE inh -2, TLR9-MyD88 block 34*, TLR9-MyD88 cf -2, BLA nonselective -1 and TLR9 CHO tox -4.
CC1CCN(c2ccc3c(c2)S(=O)(=O)c2ccccc2C3=O)CC1 was read as IDE act -7, NOD2-RIPK2 inh 19, IDE inh 12, TLR9-MyD88 block 32*, TLR9-MyD88 cf 22*, BLA nonselective 24 and TLR9 CHO tox 5.
`O=C(COC(=O)c1cccc(Br)c1)Nc1ccc2[nH]c(=O)[nH]c2c1` gave IDE act -1, NOD2-RIPK2 inh 3, IDE inh -2, TLR9-MyD88 block 21*, TLR9-MyD88 cf 0, BLA nonselective -2 and TLR9 CHO tox 3.
`CC(=O)N=c1sccn1CC(=O)c1ccc([N+](=O)[O-])cc1` gave IDE act -1, TLR4 MyD88 comp -1, NOD2-RIPK2 inh 6, IDE inh 4 and TLR9-MyD88 block -1.
Screening COc1cc(N2C(=O)C=CC2=O)ccc1N1C(=O)C=CC1=O returned IDE act -32, NOD2-RIPK2 inh 26*, TLR9-MyD88 block 39*, TLR9-MyD88 cf 64*, BLA nonselective 44 and TLR9 CHO tox 101*.
N#C/C(=C/c1ccc(N2CCOCC2)o1)C(=O)Nc1ccccc1 was read as IDE act -98, TLR4 MyD88 comp 3, NOD2-RIPK2 inh -1 and TLR9-MyD88 block -5.
Cc1c(Cl)c([N+](=O)[O-])nn1CCCC(=O)Nc1sc2c(c1C#N)CCC2 was read as IDE act 3, TLR4 MyD88 comp 2, NOD2-RIPK2 inh -10, IDE inh -3, TLR9-MyD88 block 23*, TLR9-MyD88 cf -5, BLA nonselective -1 and TLR9 CHO tox -3.
COc1ccc(O)c(/C=N/NC(=S)Nc2cccnc2)c1 was read as IDE act 8, TLR4 MyD88 comp -3, NOD2-RIPK2 inh 5, IDE inh 2, TLR9-MyD88 block 29*, TLR9-MyD88 cf 15, BLA nonselective 8 and TLR9 CHO tox 17*.
`COc1ccc(C(=O)/C=C/c2cn(CC(O)CN3CCOCC3)c3ccccc23)cc1` (stereo not drawn) gave IDE act 3, TLR4 MyD88 comp 0, NOD2-RIPK2 inh 19, IDE inh 9 and TLR9-MyD88 block 11.
Screening COC(=O)c1cn[nH]c1NC(=S)Nc1ccc(Cl)c(Cl)c1 returned IDE act -2, TLR4 MyD88 comp -1, NOD2-RIPK2 inh 9, IDE inh 7, TLR9-MyD88 block 22*, TLR9-MyD88 cf 21, BLA nonselective 13 and TLR9 CHO tox 6.
`CC(=O)Nc1ccc(S(=O)(=O)N2CCC(C(=O)NCc3cccnc3)CC2)cc1` gave IDE act 4, NOD2-RIPK2 inh -12, IDE inh 1 and TLR9-MyD88 block -6.
For CCC(=O)OCCNc1cc(Sc2nccn2C)c2nonc2c1[N+](=O)[O-] the results were IDE act -5, TLR4 MyD88 comp 24, NOD2-RIPK2 inh 15, IDE inh -3, TLR9-MyD88 block 24*, TLR9-MyD88 cf 69*, BLA nonselective 28 and TLR9 CHO tox 101*.
`Cc1noc(NS(=O)(=O)c2ccc(NC(=O)CCN3C(=O)c4ccccc4C3=O)cc2)c1C` gave IDE act 7, TLR4 MyD88 comp -7, NOD2-RIPK2 inh -4, IDE inh -4 and TLR9-MyD88 block 2.
COc1cc(NC(=O)Cn2ncc(Cl)c(Cl)c2=O)c(C)cc1[N+](=O)[O-] was read as IDE act 1, TLR4 MyD88 comp 18, NOD2-RIPK2 inh 12, TLR9-MyD88 block 21*, TLR9-MyD88 cf 23*, BLA nonselective 19 and TLR9 CHO tox 98*.
Oc1c(N=Nc2ccccn2)ccc2ccccc12 was read as IDE act -9, TLR4 MyD88 comp 13, NOD2-RIPK2 inh 15, IDE inh 3, TLR9-MyD88 block 24*, TLR9-MyD88 cf 15, BLA nonselective 2 and TLR9 CHO tox 99*.
For O=C1N=C(N2CCN(c3ccccc3)CC2)S/C1=C\c1cn[nH]c1-c1ccccc1 the results were IDE act -13, TLR4 MyD88 comp 2, NOD2-RIPK2 inh -9, IDE inh 9 and TLR9-MyD88 block -7.
Screening CC(/C=N/n1c(-c2ccc(Cl)cc2)n[nH]c1=S)=C\c1ccco1 returned IDE act -11, TLR4 MyD88 comp 9, NOD2-RIPK2 inh 6, IDE inh -4 and TLR9-MyD88 block -9.
For Clc1ccc(/C=N/NC2=Nc3cccc4cccc2c34)cc1 the results were IDE act -8, TLR4 MyD88 comp 5, NOD2-RIPK2 inh 11, IDE inh 4, TLR9-MyD88 block 29*, TLR9-MyD88 cf 14, BLA nonselective 12 and TLR9 CHO tox 7.
